# Methyltransferases – Primary Screen for Target Class Profiling of Small Molecule Inhibitors of Methyltransferases. purified enzyme, MTase-Glo SAH luminescence; hits give low values. calls only at 40 µM. 3.9% of 25,000 active; call rule not given here
#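 Each enzyme was assayed with SAM and its substrate. SAH formation detected by MTase-Glo luminescence; single-point 40 uM screen[…].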
# Numbers without * were called inactive; i = inactive; + = active, no number; ! = a repeat was not active. This is one part of a sample in which hits are shown more often than they occur. % is scaled to controls: 0 for no effect and ±100 for the full control effect.
SMILES,Methyltransferases
Cc1c(Cl)cccc1NC(=O)Cn1c(=O)nc(N(C)c2ccccc2)c2ccccc21,i
Cc1cccc(C2c3cccn3-c3sc4c(c3CN2C(=O)Nc2ccccc2)CCCC4)c1 (stereo not given),i
COc1ccc(N(C(=O)c2ccncc2)S(=O)(=O)c2ccc3c(c2)n(C)c(=O)n3C)cc1,i
CC1(C)CCC(C)(C)c2cc([C@@H](O)C(=O)Nc3ccc(C(=O)O)cc3F)ccc21,i
COC(=O)c1cc2n(n1)CC(C)(C(=O)NC1CCCCCC1)N(c1ccc(F)cc1C)C2=O (stereo not given),i
Nc1nc(NCc2ccc(N3CCCC3=O)cc2)cc(C2CC(O)C2)n1 (stereo not given),i
CC1(C(=O)NCc2ccccc2)Cn2c(cc3ccccc32)C(=O)N1Cc1cccc(Br)c1 (stereo not given),i
CC1(C)CC[C@]2(C(=O)O[C@@H]3O[C@H](CO)[C@@H](O)[C@H](O)[C@H]3O)CC[C@]3(C)C(=CCC4[C@@]5(C)C[C@@H](O)[C@H](O)[C@@](C)(CO)C5[C@H](O)C[C@]43C)C2[C@@H]1O (stereo not given in full),+
CCn1c(-c2nonc2N)nc2c(C#CC(C)(C)O)ncc(OCC3CCCNC3)c21 (stereo not given),+
CCCC1c2cccn2CCN1C(=O)Nc1cccc(C)c1C (stereo not given),i
Cn1c(=O)n(C)c2cc(S(=O)(=O)N(Cc3ccco3)C(=O)c3ccncc3)ccc21,i
Cc1ccc(Cn2nc3n(C)c(=O)c4ccc(C(=O)NC5CCCC5)cc4n3c2=O)cc1,i
CC(C)C1c2cccn2CCN1C(=O)Nc1ccccc1C(F)(F)F (stereo not given),i
Oc1ccc([C@@H]2Oc3ccc(O)cc3[C@@H]3CCC[C@@H]32)cc1,i
CC(C)OCCCn1c(=O)c2ccccc2n2c(CCC(=O)NCCc3ccc(Cl)cc3)nnc12,i
CCC(C)NC(=O)c1ccc2c(=O)n(C)c3nnc(SCc4cccc(Cl)c4)n3c2c1 (stereo not given),i
CC1(C(=O)NCc2ccccc2)Cn2c(nc3ccccc32)C(=O)N1CCc1ccco1 (stereo not given),i
CCOc1ccc(CNC(=O)c2cc3n(n2)CC(C)(C(=O)NCc2ccc(C)cc2)N(C)C3=O)cc1 (stereo not given),i
COc1cc2nc(-c3cc(F)ccc3O)nc(N[C@@H]3CNC[C@H]3C(C)(C)O)c2cc1OC,i
Cc1ccc(CN2C(=O)c3cc(-c4ccccc4)nn3CC2(C)C(=O)NCc2ccccc2)cc1 (stereo not given),i
CCC(C)NC(=O)c1ccc2c(=O)n(C)c3nnc(SCC(=O)c4ccc(F)cc4)n3c2c1 (stereo not given),i
COc1ccc(-c2cc3n(n2)CC(C)(C(=O)NCc2ccccc2OC)N(Cc2ccccc2)C3=O)cc1 (stereo not given),i
CC1CCCCC1NC(=O)C1(C)Cn2c(nc3ccccc32)C(=O)N1Cc1cccc(Cl)c1 (stereo not given),i
Clc1ccc(-c2csc(NN=C3CCCC3)n2)cc1,+!
COc1ccccc1CNC(=O)C1c2c(n(C)c3ccccc23)SCC(=O)N1c1ccccc1F (stereo not given),i
SMILES,Methyltransferases
Cc1nc(Nc2n[nH]c3c2CN(C(=O)NC(CN(C)C)c2ccccc2)C3(C)C)c2sccc2n1 (stereo not given),+
CC(C)Cn1c(=O)c2ccc(C(=O)NC3CCCCC3)cc2n2c(=O)n(CC(=O)c3ccccc3)nc12,i
Brc1c(Br)c(Br)c2n[nH]nc2c1Br,+
CC(NC(=O)c1cc2n(n1)CC(C)(C(=O)NC1CCCC1)N(C)C2=O)c1ccccc1 (stereo not given),i
CC(C)CNC(=O)c1ccc2c(=O)n(C(C)C)c3nn(CC(=O)Nc4cccc(Cl)c4)c(=O)n3c2c1,i
COc1cccc(CNC(=O)c2ccc3c(=O)nc4c(-c5ccc(Cl)cc5)n[nH]n4c3c2)c1,i
CC(C)CCNC(=O)C1(C)Cn2nc(C(=O)NCCN3CCCCC3)cc2C(=O)N1C (stereo not given),i
N=C(N)c1ccccc1,i
CCCn1c(=O)c2cc(Cl)ccc2n2c(SCC(=O)Nc3ccccc3F)nnc12,i
O=C(NCc1ccccn1)C1CCN(c2cc(C3CC(O)C3)ncn2)CC1 (stereo not given),i
CCCCN1C(=O)c2cc(C(=O)NCc3ccccc3C)nn2CC1(C)C(=O)NC1CCCC1 (stereo not given),i
CCCn1c(=O)c2cc(F)ccc2n2c(SCC(=O)Nc3cc(Cl)ccc3OC)nnc12,i
CCc1ccccc1NC(=O)CSc1nnc2n(Cc3ccc(F)cc3)c(=O)c3ccccc3n12,i
COc1cccc(-c2ccc(C(=O)N3CCC(NC(=O)c4ccc(C(F)(F)F)cc4)CC3)cc2)c1,i
CCC1Oc2ccc(NC(=O)Cc3ccc(OC)cc3)cc2CN(Cc2ccc3c(c2)OCO3)C1=O (stereo not given),i
N#Cc1cnc2c(Cl)cc(NCc3cn(CCN4CCCCCC4)nn3)cc2c1Nc1ccc(F)c(Cl)c1,+
O=[N+]([O-])c1cccc2c(Br)[nH]nc12,+
CN1C(=O)c2cc(C(=O)NCCCN3CCCCC3)nn2CC1(C)C(=O)NCc1ccc(F)cc1 (stereo not given),i
CCOC(=O)c1cc2n(n1)CC(C)(C(=O)NCCCOC)N(c1ccc(OC)c(OC)c1)C2=O (stereo not given),i
CCCCOc1ccccc1-c1cc2n(n1)CC(C)(C(=O)NC1CCCCCC1)N(CC)C2=O (stereo not given),i
O=C(NCCc1ccc(Cl)cc1)c1ccc2c(=O)[nH]c3c(C(=O)NC4CCCC4)sc(=S)n3c2c1,+
Cc1ccc(C(C)C)c(O[C@@H]2O[C@H](CO)[C@@H](O)[C@H](O)[C@H]2O)c1,i
O=C(O)c1cc(O)c2cccc(O)c2c1O[C@@H]1O[C@H](CO)[C@@H](O)[C@H](O)[C@H]1O,+
CNC(=O)[C@H]1O[C@@H](n2cnc3c(NCc4ccc(N)c(I)c4)ncnc32)[C@H](O)[C@@H]1O,i
COc1ccccc1OCCN1CC(COc2cccc3[nH]c4ccccc4c23)OCC1=O (stereo not given),i
SMILES,Methyltransferases
Cc1cccc(N2C(=O)c3cc4occc4n3CC2(C)C(=O)NC2CCCCC2C)c1C (stereo not given),i
NCc1ccc(Oc2ncnc3ccccc23)cc1,i
COc1ccc(CNC(=O)Cn2nc3n(Cc4ccc(F)cc4)c(=O)c4ccccc4n3c2=O)cc1,i
O=C(O)CCc1nccc2c1[nH]c1ccccc12,i
O=C(C1CC1)N1CCc2cc(Br)c(S(=O)(=O)NCCN3CCN(c4ccccc4F)CC3)cc21,i
CCCn1c(=O)c2ccc(C(=O)NC(C)C)cc2n2c(SCC(=O)Nc3ccc(C)c(C)c3)nnc12,i
CCS(=O)(=O)c1cccc(-c2cc(C(=O)NC3CCN(C)CC3)c(C)c3[nH]c4ncc(C)cc4c23)c1,+
Nc1c(S(=O)(=O)O)cc(Nc2ccc(Nc3nc(Cl)nc(Nc4ccc(S(=O)(=O)O)cc4)n3)c(S(=O)(=O)O)c2)c2c1C(=O)c1ccccc1C2=O,+
Cc1ccc(Nc2ccn3c(=O)n(CC(=O)Nc4ccc(F)cc4C)nc3n2)cc1,i
CC(C)Cn1c(=O)c2ccc(C(=O)NC(C)C)cc2n2c(SCc3ccc(F)cc3)nnc12,i
COC(=O)c1cc2n(n1)CC(C)(C(=O)NC1CCC(C)CC1)N(c1cccc(C)c1C)C2=O (stereo not given),i
COC(=O)Cn1c(=O)oc2cc(S(=O)(=O)NCC(C)c3ccccc3)ccc21 (stereo not given),i
Cc1ccccc1Cn1nc2n(Cc3ccccc3)c(=O)c3ccccc3n2c1=O,i
N#Cc1c(C2CCNCC2)cc(-c2c(O)cccc2OCC2CC2)nc1N,+

# Bioassay records deposited in PubChem BioAssay by National Center for Advancing Translational Sciences (NCATS).
